NPSR antagonist: blocks cAMP signaling of the human neuropeptide S receptor; Q6W5P4; CHO-NPSR cells, cAMP TR-FRET, antagonist mode; Potency, µM (doses to about 38.3 µM), inactives show at the highest dose activity change, negative = inhibition, actives largely listed as inhibitors; actives 1% (n = 220,000); AID 1461; note: nearly all actives have a fitted effect of over 50% in size
Target sequence (Q6W5P4 whole entry, looked up): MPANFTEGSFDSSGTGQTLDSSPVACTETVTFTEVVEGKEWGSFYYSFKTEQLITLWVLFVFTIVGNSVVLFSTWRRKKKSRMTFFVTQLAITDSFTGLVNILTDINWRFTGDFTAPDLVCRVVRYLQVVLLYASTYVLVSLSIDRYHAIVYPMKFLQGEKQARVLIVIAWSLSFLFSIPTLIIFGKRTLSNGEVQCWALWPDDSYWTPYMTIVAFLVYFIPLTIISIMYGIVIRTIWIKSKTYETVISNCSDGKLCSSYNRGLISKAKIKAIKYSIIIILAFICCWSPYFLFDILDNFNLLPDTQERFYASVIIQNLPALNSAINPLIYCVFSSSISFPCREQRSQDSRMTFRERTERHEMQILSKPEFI
Tau fluor counter: counter-screen for tau fibril formation inhibitors | Potency, µM (highest dose often 57.7 µM), inactives show at the highest dose activity change, negative = decrease | actives 0.93% (n = 280,000) | tau K18 P301L Alexa594 fluorescence, heparin fibrillization; note: nearly all actives have a fitted effect of over 55% in size
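Human tau K18 P301L (15 uM unlabeled, 0.24 uM Alexa 594-labeled) in 100 mM sodium acetate pH 7 with 20 uM heparin, 6 hr at 37 C. ThT 30 uM added, 1 hr ambient; Alexa 594 FP and total fluorescence read at 555/632 nm.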
Luc counter: counter-screen: inhibitors of Kinase-Glo firefly luciferase; Q27757; Kinase-Glo luciferase, ATP luminescence, 8 min; Potency, µM (highest dose often 38.3 µM), for inactives: top-dose activity change, negative = inhibition, hits mostly inhibitors; actives 0.28% (n = 200,000); note: nearly all actives have a fitted effect of over 60% in size
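Compound is pinned into ATP-containing buffer (10 uM ATP, imidazole pH 7.2, 7 mM MgCl2). Kinase-Glo luciferase reagent is then added. Light output is recorded following an 8-min room-temperature incubation.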
Tau fibril ThT: blocks human tau fibril formation measured by thioflavin T. P10636. recombinant tau K18 P301L (four-repeat tau fragment), heparin-induced fibrillization, ThT fluorescence. Potency, µM (highest dose often 57.4 µM), for the others: top-dose activity, negative = inhibition, hits mostly inhibitors. actives 2.1% (n = 270,000). AID 1460; note: nearly all actives have a fitted effect of over 55% in size
Target sequence (P10636 561-689 P618L limits assumed): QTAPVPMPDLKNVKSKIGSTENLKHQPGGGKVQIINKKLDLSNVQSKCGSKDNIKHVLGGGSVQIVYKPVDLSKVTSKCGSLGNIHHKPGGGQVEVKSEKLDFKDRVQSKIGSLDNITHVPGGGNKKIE
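In this qHTS, human K18 P301L tau is incubated with compound and heparin for 6 hr at 37 C, and Thioflavin T fluorescence then reports fibril load.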
Tau FP inhib: blocks human tau fibril formation measured by polarization; Potency, µM (top dose mostly 57.7 µM), for inactives: at the highest dose activity, negative = inhibition, usual class: inhibitors; actives 0.39% (n = 280,000); AID 1468; K18 P301L tau heparin fibrillization, Alexa594 FP, 6 h; note: nearly all actives have a fitted effect of over 55% in size
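Compound effects on tau fibrillization are measured by Alexa 594 fluorescence polarization (ex 555, em 632 nm). K18 P301L tau is used at 15 uM with 0.24 uM labeled tracer, and 20 uM heparin induces aggregation over 6 hr at 37 C.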
* = called active by the depositor; ? = inconclusive; / = no result given; [ ] = another dose, or the depositor's remark. Rows were chosen to be rich in hits. Some 3.3% of all compounds tested hit in one or more screens of this group. Calls come from the whole dose curve; as a rule, active = well fitted curve in the direction sought with a large enough effect; inconclusive = small, poorly fitted or top-dose-only effect, or another doubt; inactive = no such curve, though single readings can be large; an effect the other way counts as inactive or inconclusive. % is set by controls: 0 for no effect and ±100 for the full control effect; potency is the fitted concentration of half-maximal effect.

SMILES	NPSR antagonist	Tau fluor counter	Luc counter	Tau fibril ThT	Tau FP inhib
Cc1ccccc1Nc1c(-c2cccs2)nc2cccc(C)n12	/	-25%	/	-6%	-11%
Cc1cc(-n2ccnc(NCCc3ccc(S(N)(=O)=O)cc3)c2=O)ccc1Br	/	-18%	/	-11%	10%
Cc1ccc(NC(=O)Cn2c(=O)n(Cc3ccccc3)c(=O)c3c(C)c(C)sc32)c(C)c1	/	-6%	/	12%	?
CC(=O)c1ccc(NC(=S)NC(C)c2ccc(Cl)cc2Cl)cc1 (stereo not drawn)	-47%	14µM*[quencher]	3%	9%	32µM*
CC(=O)Nc1cccc(NC(=O)c2cc3ccccc3o2)c1	-23%[46.1 µM]	-16%	-19%	-18%	-8%
COC(=O)\C(C(C)=O)=C(/C=C/C=C/C=C/N(C)C)N(C)C	-3%[46.1 µM]	-24%	-17%	16µM*	?
CCOC(=O)N1CCC(Nc2c(Nc3cccc(CC)c3)c(=O)c2=O)CC1	?	14µM*[quencher]	-2%	?	?
COc1c(C2=CC(=O)N(C)C2=O)c2c(n1C)C(=O)c1ccccc1C2=O	/	18µM*[quencher]	-4%	14µM*	-12%
CC(=O)NC/C(C)=N\Nc1ccc([N+](=O)[O-])cc1	-11%	-27%	2%	16µM*	-1%
Cc1[nH]c2ccccc2c1N=Nc1ccccc1F	-43%	13µM*[quencher]	-1%	13µM*	?
CNc1nc2c(Cl)cc(Cl)cc2s1	4%[7.67 µM]	-9%	/	-10%	-7%
O=C(Nc1ccc2nc(SCc3ccccc3)sc2c1)c1ccccc1F	/	?	/	-10%	?
CCOc1ccc(NC(=O)CSc2ncc3c(n2)-c2ccc(Cl)cc2N(Cc2ccccc2)S3(=O)=O)cc1	/	?	/	-4%	-15%
CN1CCN(c2cc3c(c4c2[nH]c2ccccc24)C(=O)CC(C)(C)C3)CC1	-20%[46.1 µM]	14µM*[quencher]	6%	?	?
CCOC(=O)c1ccc(NC(=O)CCCn2c(=O)c3cccn3c3cccnc32)cc1	/	-26%	/	-2%	-11%
Cc1ccc(Cl)cc1NC(=O)CSC(N)=O	-11%[46.1 µM]	-18%	3%	32µM*	?
Cc1ccc2sc(-c3ccc(N)cc3)nc2c1	/	?	/	4.5µM*	4%
N#CC(C#N)=C1C=CC=CN1/C(=C\c1ccco1)C(=O)c1ccc(Cl)cc1	?	?	3%	22µM*	28µM*
Cc1cccc(N=Nc2c(N)n[nH]c2-c2ccc(Cl)cc2)c1	-3%[46.1 µM]	8.9µM*[quencher]	3%	?	?
COc1ccc(N=Nc2cnc(C)nc2-c2ccccc2)cc1	?	?	0%	18µM*	10%
O=C1c2ccccc2-c2nccnc21	1%[46.1 µM]	-14%	-6%	-10%	-10%
COc1ccc([C@H]2c3cc(OC)c(OC)cc3C[C@@H](C)[C@@H]2C)cc1OC	/	-7%	3%	-14%	-2%
O=C(Nc1ccc(N2CCOCC2)cc1)C1CC(=O)N(c2ccc(Cl)cc2)C1 (stereo not drawn)	0%	-13%	1%	?	3%
CCCc1cnc2c(c1SCC(=O)Nc1ccc(C)c(Cl)c1)c(=O)n(C)c(=O)n2C	/	?	/	?	-11%
CCOC(=O)c1c(NC(=O)c2ccccc2Br)sc2c1CCc1ccccc1-2	?	-28%	0%	28µM*	?
SMILES	NPSR antagonist	Tau fluor counter	Luc counter	Tau fibril ThT	Tau FP inhib
Cc1ccc(C)c(CNC(=O)c2sc3ncnc(N(C)C4CCCCC4)c3c2C)c1	/	-2%	/	-7%	1%
CCOC(=O)c1ccc2c(c1)N(Cc1ccc(F)cc1Cl)C(=O)c1ccccc1S2(=O)=O	/	-29%	/	-9%	?
COc1ccccc1OCCN1CSC(=S)N(C)C1	3.2µM*	-7%	-4%	-13%	0%
Cc1ccc(/C=C2\C(=O)Nc3ccccc32)o1	2%	1%	-2%	5%	-3%
COc1ncc2nc(-c3ccc(Cl)cc3)c(=O)n(C[C@H]3CCCO3)c2n1	/	/	1%	/	/
O=C(Nc1cccc(C(F)(F)F)c1)Nc1cccs1	/	11µM*[quencher]	/	?	?
CCOc1ccc(-c2cc(-c3nc(-c4cc(OC)c(OC)c(OC)c4)no3)[nH]n2)cc1	/	-25%	/	?	-4%

Screening results: PubChem BioAssay, National Center for Advancing Translational Sciences (NCATS)
